Results from the supplement of paper PMC3484114.
± gives the standard deviation.

Each compound was assayed on OVCAR-3-derived ovarian cancer stem-like cells (spheroids) (assay: cell growth relative to untreated control; higher = more growth (less inhibition)). Settings: 2.29 µM; 96 h.
Outline: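 After trypsin dissociation, OVCAR-3 spheroid-derived stem-like cells were placed in ultra-low attachment 96-well plates at 50,000 cells/mL in stem cell medium and preincubated for 24 h. Treatment at 2.29 uM followed for 96 h at 37°C, 5% CO2, with 4 replicate wells per compound. A 4 h TOX8 resazurin fluorescence read (ex 560/em 590 nm) gave viability, from which percent growth relative to untreated wells was derived after blank subtraction and Grubbs outlier removal.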

| SMILES | cell growth |
| --- | --- |
| OCC1OC(n2cnc3c(SCc4ccccc4)ncnc32)C(O)C1O (centres undefined) | 118 ± 33% |
| O=C(c1ccccc1)C(c1ccccc1)C1(O)C(=O)Nc2c(Cl)cc(Cl)cc21 (centres undefined) | 114 ± 29% |
| O=C(Nc1cccc(C(F)(F)F)c1)C(=O)C(C(=O)c1ccc(Cl)c(Cl)c1)C1OC(=O)c2ccccc21 (centres undefined) | 102 ± 20% |
| CCOC(=O)CNC(=O)NC12CC3CC(CC(C3)C1)C2 | 95.4 ± 18% |
| Cc1ccc(C2NC(=O)c3ccccc3N2)s1 (centres undefined) | 60.4 ± 16% |
| COc1ccc(N=Cc2ccc(N(CCC#N)S(=O)(=O)c3ccccc3)cc2C)cc1 | 80.6 ± 28% |
| O=NN(CCCl)C(=O)NCc1ccc[n+]([O-])c1 | 76.9 ± 13% |
| NC(=O)c1csc(C2OC(CO)C(O)C2O)n1 (centres undefined) | 90.6 ± 11% |
| Cc1ccccc1OCC(COC(=O)Nc1ccccc1)OC(=O)Nc1ccccc1 (centres undefined) | 111 ± 16% |
| COC(=O)c1[nH]c(=S)[nH]c(=O)c1-c1ccc(Cl)cc1 | 37.8 ± 14% |
| Cc1ccc(S(=O)(=O)SC/C=C/CSS(=O)(=O)c2ccc(C)cc2)cc1 | 113 ± 25% |
| Cc1[nH]c(=O)nc(N/N=C/c2ccc(Cl)cc2)c1C(=O)Nc1ccc(Cl)cc1 | 63.1 ± 11% |
| Cc1c2ccnc(C(N)=O)c2c(C)c2c1[nH]c1ccccc12 | 113 ± 10% |
| Nc1ccn([C@@H]2C=C(CO)[C@@H](O)[C@H]2O)c(=O)n1 | 44.8 ± 5.1% |
| CN(C)CCOc1ccc(I)cc1Cc1ccccc1 | 74.4 ± 31% |
| COc1cc(OC)c2c(C)cc(=O)oc2c1 | 108 ± 32% |
| CCCCOc1ccc(NC(N)=Nc2ccc(Cl)cc2)cc1 | 124 ± 20% |
| Cc1ccc2[nH]c(O)c(N=Nc3ccccc3[N+](=O)[O-])c2c1 | 108 ± 15% |
| CC(C)(C)C1CCC2(CC1)CCN(CCCN1CCOCC1)CC2 | 119 ± 12% |
| N[C@H](C(=O)O)[C@H]1ON=C(Cl)[C@H]1O | 91.4 ± 16% |

| SMILES | cell growth |
| --- | --- |
| N#CCCN(CCC#N)c1ccc(/C=C2/N=C(c3cc([N+](=O)[O-])ccc3Cl)OC2=O)cc1 | 114 ± 40% |
| CN(C)C[C@H]1CC[C@@H](CN(C)C)C1=O | 93.8 ± 21% |
| CCCCn1c2c(n(CCCC)c1=S)-c1c(n(CCCC)c(=S)n1CCCC)SSSS2 | 27.2 ± 5.8% |
| COc1ccc(-c2csc(=[N+]3CCCCC3)s2)cc1 | 80 ± 11% |
| Oc1ccc(-c2nc3ccccc3s2)cc1 | 94.8 ± 14% |
| COC(=O)c1ccccc1NC(=O)C(=O)CC(=O)c1ccccc1NC1=CC(=O)C(=O)c2ccccc21 | 65.5 ± 12% |
| CC1(C)CCCC2(C)C3=C(CCC12)C(=O)OC3 (centres undefined) | 84.4 ± 24% |
| CCOC(=O)c1sc2[n+](c1C)C(=O)/C(=C/c1ccc([N+](=O)[O-])cc1)S2 | 94.2 ± 27% |
| c1ccc(-c2cccc(-c3ccccn3)n2)nc1 | 79.9 ± 17% |
| Nc1ncnc2c1ncn2C1OC(CO)C(O)C1O (centres undefined) | 111 ± 13% |
| C=C1CC(COc2cc(=O)oc3ccccc23)(c2ccccc2)OC1=O (centres undefined) | 76.3 ± 22% |
| C=C1C(=O)OC2C1CC1OC2C(C)CCC/C(C)=C\CCC1(C)O (centres undefined) | 115 ± 10% |
| C=CC(=O)N1C/C(=C\c2ccccc2)C(=O)/C(=C/c2ccccc2)C1 | 43.2 ± 6.1% |
| COc1cc2c(c(O)c1OC)-c1c(cc(OC)c(OC)c1OC)C[C@@H](C)[C@@H](C)C2 | 82 ± 20% |
| O=[N+]([O-])c1cccc2c(N=Nc3ccc4ccccc4c3O)c(O)cc(S(=O)(=O)O)c12 | 74.2 ± 40% |
| Nc1cc2[nH]cnc2c(=O)[nH]1 | 77.1 ± 7.5% |
| O=C1C=CC(=O)c2c(O)c(N3CCN(CCOCCO)CC3)c(Br)c(O)c21 | 18 ± 6.4% |
| COc1cc(CC(=O)c2cc3c(cc2-c2ccccc2)OCO3)cc(OC)c1OC | 83.1 ± 25% |
| Clc1ccc(C(c2ccccc2Cl)C(Cl)Cl)cc1 (centres undefined) | 128 ± 48% |
